Source: PubChem BioAssay
Rows were chosen to be rich in hits. Some 2.7% of all compounds tested hit in one or more screens of this group.
KKLEB cytotox: CF airway cell cytotoxicity counter-screen. KKLEB CF airway cells viability, ATPlite luminescence, overnight; stronger effect = lower value; cells stimulated with P. aeruginosa culture filtrate. activity change (cytotoxicity), % at 5 µM. actives 0.36% (n = 360,000). AID 602141;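 active = corrected activity change at or below -50% at 5 µM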
Shn3 inh set2: Schnurri-3 reporter inhibition in Clone20 osteoblasts. Clone20 osteoblast Shn3 3'UTR firefly luciferase, 24 h. inhibition, % at 12.5 µM. actives 0.52% (n = 360,000). AID 588674;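 active = mean inhibition of at least 75% with every replicate also reaching 75%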;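 also: 0% = median of neutral control wells and 100% = pilot-screen positive control compound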
Peg3 prom inh: Peg3 promoter activity inhibition; HeLa PEG-Prom luciferase reporter, luminescence, overnight; inhibition, % at 20 µM; actives 1.7% (n = 360,000); AID 588405;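 active = inhibition of at least 50% at 20 µM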
HIF-2a inh: blocks HIF-2a reporter activity | inhibition, % at 18.8 µM | actives 0.72% (n = 360,000) | 786-0 RCC cells HIF-2a reporter, luciferase luminescence, overnight;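 active = inhibition of the luminescence signal of 40% or more relative to plate controls, in a single-dose primary screen at 18.75 µM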
TRPM1 prom inh: MITF TRPM1 promoter inhibition in SK-MEL-5 cells | SK-MEL-5 TRPM1 promoter luciferase, 24 h | inhibition, % at 12.5 µM | actives 0.83% (n = 330,000) | AID 488899;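 active = mean inhibition across replicates of 60% or more, whatever share of single replicates reaches that level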
CF NFkB block: blocks PAF-induced NF-kB reporter in cystic fibrosis cells; KKLEB NF-kB-GFP reporter, GFP fluorescence overnight; inhibition, % at 5 µM; actives 0.86% (n = 360,000);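 active = at least 50% inhibition at 5 µM, scaled per plate between neutral and stimulator controls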;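 also: PAF is a Pseudomonas aeruginosa culture filtrate used as stimulus; plate controls were PAF-stimulated DMSO wells for no effect and unstimulated DMSO wells for full effect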
* hit, by the source's call; ? = inconclusive; . = no result shown; ! = a repeat was not active.

SMILES	KKLEB cytotox	Shn3 inh set2	Peg3 prom inh	HIF-2a inh	TRPM1 prom inh	CF NFkB block
Cc1ccc([C@H]2C[C@H](n3cc(-c4ccc(F)cc4)nn3)[C@@H](O)CN2CC2CCCCC2)cc1	-12.8	24.1	12.6	3.7	.	11.4
Cc1ccc(NC(=O)c2csc(-c3ccccc3)c2C)cc1	-53.9*	56.0	29.7	18.3	15.7	7.4
CCN1CCN(CCCNC(=O)c2ccc(/C=C3/Oc4ccccc4N(Cc4cccc(C)c4)C3=O)cc2)CC1	-40.0	3.0	74.8*	4.0	75.6*	20.0
O=C(c1ccoc1)N1CCN(c2cc(-c3cccc(F)c3)nc3cc(-c4cccc(Cl)c4)nn23)CC1	-14.9	90.8*	20.9	8.9	.	0.7
CC(C)Cc1ccc(C(C)/C=C2/CCC(CN3CCCCC3)C2=O)cc1 (configuration not stated)	-12.5	73.9	91.1*	-5.6	17.9	-34.1
CN(Cc1ccon1)C(=O)C1CCC(=O)N(Cc2ccc(Cl)cc2)C1 (configuration not stated)	-4.5	-3.0	11.0	3.1	6.5	20.4
CC(C)(C)C(=O)NC(=S)NNC(=O)c1ccncc1	-15.5	3.6	-48.4	-16.2	10.7	-8.4
COc1ccc(C(=O)c2sc(Nc3ccccc3)c(C(=O)Nc3ccc(OC)c(OC)c3)c2N)cc1	-12.2	4.0	4.3	-77.8	-6.7	10.4
CCOc1ccc(/C=N/n2cnnc2)cc1	9.2	-15.6	13.0	8.6	2.3	2.6
N#Cc1c(N)n(C2OC(CO)C(O)C2O)c2ncnc(N)c12 (configuration not stated)	-62.3*	65.1	96.1*	71.0*	70.6*	89.3*
O=C(Cc1ccc(Br)cc1)OCC(=O)N1CCCCCC1	-5.8	-4.8	-3.5	6.4	3.2	-1.7
O=C(CCN1C(=O)/C(=C/c2ccc(F)cc2)SC1=S)NCCc1ccc(O)cc1	-0.3	-41.4	83.0*	13.0	0.9	-6.3
CCOCCCn1c(=S)[nH]c2cc(C(=O)NCC(OC)OC)ccc2c1=O	-10.4	5.5	-5.1	4.7	4.9	5.2
CC(C)c1ccc(CN2CCN(C(=O)CSc3nnnn3C3CC3)CC2)cc1	0.8	20.1	-0.5	2.3	4.4	-9.4
COc1cccc(C(O)c2nc(-c3cc(F)cc(F)c3)cs2)c1 (configuration not stated)	-4.9	-10.3	11.2	-12.8	.	9.5
COc1ccc(S(=O)(=O)N2CCC(C(=O)NCc3ccncc3)CC2)cc1C	1.7	1.8	3.4	6.5	5.4	-5.4
Nc1ccc(C=C2C=Cc3ccccc32)cc1	-4.6	-5.8	-246.3	-120.3	-15.2	-24.8
CNc1ccc(/C=C/C(=O)c2cccc3ccccc23)cc1[N+](=O)[O-]	-35.5	22.2	67.2*	-62.6	-10.5	14.4
Cc1ccc(CN(Cc2cc3cccc(C)c3[nH]c2=O)C(=S)NCCCN(C)C)cc1	-7.6	-7.0	86.7*	11.3	-6.3	14.3
CCCCCc1ccc(OCCC[n+]2ccccc2)c(CCCCC)c1	-91.1*	?	106.6*	31.9	104.9*	84.7*
COc1ccc(S(=O)(=O)N2CCC(C(=O)N[C@@H](C)C(=O)NCc3ccccc3OC)CC2)cc1	6.6	-3.5	16.7	5.3	-10.8	-13.1
C1CCC(C(CC2CCCCN2)C2CCCCC2)CC1 (configuration not stated)	-17.1	?	104.0*	-24.8	80.9*	10.3
CC(=NNC(=S)N1CCCCC1)c1ccccn1	-3.7	?	-13.8	-87.7	.	-17.8
Cn1nc(-c2ccccn2)nc2c(=O)n(C)c(=O)nc1-2	-99.2*	97.6*	104.6*	71.4*	103.8*	99.5*
O=Nc1c(O)[nH]c2ccc(Cl)c(Cl)c12	18.9	3.6	57.0*	21.0	40.3	40.9
SMILES	KKLEB cytotox	Shn3 inh set2	Peg3 prom inh	HIF-2a inh	TRPM1 prom inh	CF NFkB block
O=C(NCc1cccc(C(F)(F)F)c1)c1[nH]c(C(F)(F)F)nc1-c1ccccc1	1.6	22.1	34.1	-3.7	.	20.1
C[C@@H](NCCCn1ccc(NC(=O)OCc2ccccc2)nc1=O)c1cccc2ccccc12	-7.4	-15.8	71.2*	0.7	-15.6	-8.8
Cc1ccc(NC(=O)CN(C)CC(=O)Nc2cccc(F)c2)cc1S(=O)(=O)N1CCCCCC1	-13.5	19.1	59.1*	14.9	10.1	-10.6
CCCCc1ncc(CN2CCC(n3nccc3NC(=O)C(OC)c3ccccc3)CC2)[nH]1 (configuration not stated)	-20.5	18.4	11.2	5.7	2.1	22.7
O=C(C1=C(c2ccccc2)C(=O)c2ccccc2C1=O)c1ccccc1	-18.9	92.8*	92.1*	-28.8	64.3*	75.9*
CCN1CCN(Cc2ccc(NC(=O)c3cc(NC(=O)c4cc5cccc(OC)c5o4)cc(OC)c3)cc2C(F)(F)F)CC1	-53.2*!	98.6*	104.4*	6.7	18.0	55.3*!
CSc1ccccc1NC(=O)C(C)N(C)CC(=O)N1CCN(Cc2ccccc2)CC1 (configuration not stated)	-3.5	3.7	12.8	-0.2	10.8	-10.2
O=C(N/N=C/c1c(O)ccc2ccccc12)c1ccc[n+](CCO)c1	5.0	12.8	4.5	21.0	4.3	-20.7
CCCCCCCCCCCCCCCC[n+]1ccccc1	-50.2*!	96.8*	97.3*	93.1*	81.5*	61.9*
COc1ccc2[nH]c3c(N4CCC(O)(c5cccc(C(F)(F)F)c5)CC4)ncnc3c2c1	-8.7	24.4	56.9*	-6.9	34.8	-16.7
O=C(O)CNC(=O)C(c1ccccc1)c1ccccc1	1.6	-22.6	0.7	6.8	-1.9	9.1
Cn1c(=O)cc(SCC(=O)Nc2cccnc2)c2ccccc21	-4.3	-13.9	-24.9	-44.6	-21.9	-6.3
CC1CCN(CCCNC(=O)c2ccc3c(=O)n(Cc4ccc(Cl)cc4)c(=S)[nH]c3c2)CC1	-13.0	-6.2	113.8*	13.9	26.4	15.3
CCOc1ccc(NS(=O)(=O)c2ccc(C(=O)N3CC(C)OC(C)C3)cc2)cc1 (configuration not stated)	1.5	23.0	8.0	4.9	3.5	-12.7
COc1cc([N+](=O)[O-])ccc1NC(=O)C[n+]1cccc(C(C)=O)c1	21.5	-4.0	11.4	7.9	3.6	-19.1
NC(=O)c1ccc(SCC(=O)OCC(=O)NCc2ccco2)c([N+](=O)[O-])c1	-7.3	-3.3	5.7	13.1	-5.3	-12.8
CC1(c2ccc(Cl)cc2Cl)NC(=O)N(CC(=O)NCCC2=CCCCC2)C1=O (configuration not stated)	-2.1	-5.1	6.0	0.2	.	-12.3
CC12CCC(=O)N1C(C(=O)N1CCN(S(=O)(=O)c3cccc(Cl)c3)CC1)CS2 (configuration not stated)	5.7	-4.3	-12.3	6.3	-5.8	-4.3
Cc1ccc(NC(=O)Cn2c(-c3ccc(F)cc3)cnc2SCC(=O)Nc2c(C)cccc2C)cc1	-13.6	57.6	76.5*	10.3	5.4	-5.8
